Assay results taken from PubChem BioAssay AID1948 (National Center for Advancing Translational Sciences (NCATS), 2009).
In all, about 110,000 compounds went through this assay and about 20 (0.02%) were called active. Inconclusive results (about 2%) are left out. The call rests on the fitted dose curve; in most records, active means well fitted activation curve with a large enough effect; inconclusive means small, poorly fitted or top-dose-only effect; inactive means no such curve, though single readings can be large or run the other way. What follows is part of a selection rich in actives, with near analogues and random picks from the rest.

assay: qHTS Assay for Compounds that Induce Erasure of Genomic Imprints; settings: mouse ES Peg3-LacZ reporter, beta-gal luminescence, 40 h; series mostly up to 10.9 µM
Source text: qHTS Assay for Compounds that Induce Erasure of Genomic Imprints NIH Chemical Genomics Center [NCGC] NIH Molecular Libraries Screening Centers Network [MLSCN] Assay Submitter (PI): JEFFRIES, SEAN, NCGC, University of Cambridge NCGC Peg3 Imprinting Assay Overview Genomic imprinting is the epigenetic process whereby genes are expressed in a parent of origin fashion. […] Unlike some forms of epigenetic silencing that can be overcome by overexpression of transcription factors, genomic imprinting stably represses the expression of one allele despite potentially high levels of expression from the other allele. […] During mouse embryonic day 11.5 imprints are erased in PGCs so that sex specific imprints can be reestablished during gametogenesis. Embryonic germ (EG) cells can be derived from developing PGCs at embryonic day 11.5 and these cells often lack genomic imprints. […] Embryonic stem (ES) cells are a cell type similar to EG cells in phenotype and transcriptional profile, yet ES cells maintain genomic imprints. This similarity between ES and EG cells prompted us to use ES cells to look for factors which could induce imprint erasure. To investigate the stability of genomic imprinting, ES cells were derived from mice with an insertion of a LacZ-Neomycin reporter construct in the Peg3 locus. Peg3 is an imprinted locus where gene expression is restricted to the paternal allele. […] Using LacZ expression we are able to monitor the state of the Peg3 imprint. In order to dissect the mechanisms involved in imprint erasure using a forward chemical genetics approach we developed a cell based phenotype assay using an endogenous silence imprinted locus. This assay utilizes maternally inherited Peg3LacZ-Neo ES cells by monitoring the LacZ expression from the normally silent Peg3 allele. To facilitate screening, high-density feeder-free ES cell culture has been optimized so that ES cells can be grown in 1536 for over four days without feeding or washes. The assay uses a luminescence based read out for LacZ activity and is a homogenous assay optimal for HTS.
NCGC Peg3 Imprinting Assay Protocol Summary ES cell lines were derived from blastocysts taken from Peg3LacZ-Neo x129 matings. Lines were sexed and genotyped for the Peg3LacZ-Neo allele. Female cells carrying the reporter allele were used in this study. Cells were derived on a layer of mouse embryonic fibroblasts and passaged multiple times before switching to feeder free culture. Cells were maintained feeder free on gelatin coated dishes in DMEM/F12 media supplemented with 15% FBS, 2mM L-glutamine, 100 units/ml penicillin, 100ug/ml streptomycin, 0.1mM MEM nonessential amino acids, 1mM sodium pyruvate, 0.1% sodium bicarbonate, 0.1mM 2-Mercaptoethanol, and 400 units/ml leukemia inhibitory factor (LIF) at 37C with 5% CO2. The assay was performed in 1536-well format. A single luminescence read was taken at the end of the assay and the data was normalized by plate to internal negative controls. Maximum efficacy and AC50 values were calculated from dose-response data using the standard Hill equation. 1536 well plates were filled with 0.5ul of 0.1% gelatin per well, spun down and incubated for at least 30 min at 37C. The ES cells were then trypsini Peg3 1536-well assay protocol: (1)Plate 0.5ul/well 0.1% gelatin in white tissue culture treated 1536-well plates, spin and incubate at 37C for at least 30 min. (2)Add 5ul/well (300 cells) of ES cell suspension from freshly trypsinized cells and incubate at 37C, 5% CO2 for 40 hours. (3)Add 5ul/well of freshly prepared BetaGlo solution and incubate at room temperature for 5 minutes. (4)Read luminescence on the ViewLux plate reader. Keywords Genomic Imprinting, Germ Cells, Embryonic Stem Cell, DNA Methylation, Peg3, qHTS, NIH roadmap, NCGC

Potency, inactive:
CCc1ccc(S(=O)(=O)Nc2cc3c(C(=O)OCc4ccccc4)c(C)oc3c3ccccc23)cc1
O=C(CSc1nc(Nc2ccc(F)c(F)c2)c2ccccc2n1)c1ccc(Cl)cc1
CCc1ccc(NC(=O)c2sc3nc4c(cc3c2N)CN(CC)CC4)cc1
COc1ccc(C(=O)Nc2cccc(C(=O)OCc3cc(=O)n4c5c(sc4n3)CCCC5)c2)cc1
COc1ccc(S(=O)(=O)NCC(c2ccc(N(C)C)cc2)N2CCCC2)cc1 (stereo not drawn)
CCOC(=O)c1ccc(NC(=O)CC2C(=O)N(c3ccccc3)C(=O)N2Cc2cccs2)cc1 (stereo not drawn)
Cc1ccc(C(=O)Nc2ccc(C(=O)O)cc2)cc1S(=O)(=O)Nc1ccccc1
CC(=O)Nc1cccc(NC(=O)CSc2nccn2Cc2ccc3c(c2)OCO3)c1
CCOC(=O)c1cnc2c(C)cc(C)cc2c1Nc1ccc(N2CCOCC2)cc1
Cc1cc(NS(=O)(=O)c2ccc(NC(=O)c3ccccc3C)cc2)nc(C)n1
Cc1cccn2c(=O)c(C(=O)NC(C)c3ccccc3)cnc12 (stereo not drawn)
Cc1cc(NS(=O)(=O)c2ccc3oc(=O)c4ncn(C)c4c3c2)ccc1Br
CCOCCCn1c(SCC(=O)Nc2ccc(CC)cc2)nc2ccccc2c1=O
Cc1ccc(SCC(=O)Nc2ccc3oc(-c4ccccc4C)nc3c2)cc1
OC[C@H]1O[C@@H](n2cnc3c(NC4CCCC4)ncnc32)[C@H](O)[C@H]1O
Cc1cccc(CSc2nc3ccncc3n2Cc2ccc(C(=O)O)cc2)c1
CCOc1ccc(NC(=O)c2cn(C3CCCCC3)c(=O)c3c2c2ccccc2n3C)cc1
CCN(CC)CCNC(=O)Cn1ncc2c3ccccc3n(Cc3ccccc3C)c2c1=O
CCOC(=O)c1ccc(NC(=O)Cn2c(=O)n(-c3ccc(C)cc3)c(=O)c3c2cnn3C)cc1
CCC(=O)Nc1c(C(=O)N2CCN(c3ccc(F)cc3)CC2)oc2ccccc12
CCOc1ccc(CCNC(=O)C2=C(C)C(=O)OC23CCC(C)CC3)cc1OCC (stereo not drawn)
COc1ccc(CNc2nc(-c3ccc(Cl)cc3)nn2C(=O)c2ccccc2)cc1
CN(Cc1ccccc1)S(=O)(=O)c1ccc(F)c(C(=O)Nc2cccc(Cl)c2Cl)c1
COc1ccc(C(=O)c2oc3ccccc3c2NC(=O)COc2cccc(C)c2)cc1
CCC(Sc1nc2n[nH]c(C)c2c(=N)n1-c1ccccc1Cl)C(=O)N(CC)CC (stereo not drawn)
CN(C)S(=O)(=O)c1ccc(C(=O)N(Cc2cccnc2)c2nc3c(F)cc(F)cc3s2)cc1
COc1ccc(OCc2ccc(-c3nc(C#N)c(N4CCN(c5ccccc5)CC4)o3)o2)cc1
CN1c2ccc(Cl)cc2-c2nc(SCC(=O)Nc3cc(F)ccc3F)ncc2S1(=O)=O
CCOc1ccc(CNC(=O)c2cc(=O)[nH]c3ccc(S(=O)(=O)N4CCCCC4)cc23)cc1
CCOc1ccc(CCNC(=O)Cn2nc(CC)n3c(cc4sc(CC)cc43)c2=O)cc1OCC
CCOc1ccc(OCC)c(NC(=O)c2cc(C)nc3c2c(C)nn3-c2cccc(Cl)c2C)c1
Cc1nn(-c2ccc(F)cc2)c(-n2cccc2)c1C(=O)N1CCN(c2ccccc2)CC1
CCSc1nnc(NC(=O)c2cc(=O)c3cc(C)c(C)cc3o2)s1
CCCN(C(=O)Cn1cc(S(=O)(=O)N2CCN(c3ccccc3F)CC2)c2ccccc2c1=O)c1cccc(C)c1
CC1CCC(N2CC(=O)N(CCC3=CCCCC3)C(c3ccc(F)cc3)C2=O)CC1 (stereo not drawn)
Fc1ccc(CSc2nc(NCc3ccccc3)c3ccccc3n2)cc1
CCCC(=O)Nc1cc2nn(-c3ccccc3)nc2cc1C
CC1=C(C(=O)Nc2ccccc2Cl)C(c2cccs2)n2ncnc2N1 (stereo not drawn)
COc1ccc(N(CC(=O)NCCc2ccc(Cl)cc2)S(=O)(=O)c2c(C)nn(C)c2C)cc1
Cc1cc(C)cc(Nc2ncnc3onc(-c4ccc(F)cc4)c23)c1
Cn1cc(S(=O)(=O)N2CCCCCC2)cc1C(=O)N1CCN(c2ccc(F)cc2)CC1
O=c1c(=O)n(Cc2c(F)cccc2Cl)ccn1Cc1ccccc1
CCc1nnc(SCc2c(F)cccc2Cl)c2cc3sccc3n12
